# About 2,000 (36%) of roughly 5,500 compounds were called active. Not shown: some 18% with an inconclusive outcome. The list shows a part of the results. A number with no mark means an inactive call. No stated cut-off is given here; in the data, active means normalized growth mostly below about 0.91 (no sharp cut-off); inconclusive means no clear call, values can overlap the other calls; inactive means mostly above about 0.92.
# Experiment: chemical genetic growth profiling, strain panel (AID 1159580);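 further: tested at 20 µM; growth read once vehicle control cultures reached saturation at 30 °C; 1 = growth at the plate median or of vehicle wells; lower values mean less growth of the strain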
# Settings: growth OD
# [1] = S. cerevisiae deletion strains, locus YDL101C, strain DUN1, hits give low values
# [2] = S. cerevisiae deletion strains, locus YHR030C, strain SLT2, hits give low values
compound,measurement,setting,value
CCCOc1ccccc1/C=N\NC(=S)Nc1cccc(F)c1,normalized growth,"S. cerevisiae deletion strains, locus YAL013W, strain DEP1, hits give low values",0.999
same,normalized growth,"S. cerevisiae deletion strains, locus YBR229C, strain ROT2, hits give low values",1.02
same,normalized growth,"S. cerevisiae deletion strains, locus YCL061C, strain MRC1, hits give low values",1.01
same,normalized growth,[1],1.04
same,normalized growth,"S. cerevisiae deletion strains, locus YDR150W, strain NUM1, hits give low values",1
same,normalized growth,"S. cerevisiae deletion strains, locus YEL061C, strain CIN8, hits give low values",1
same,normalized growth,"S. cerevisiae deletion strains, locus YGR078C, strain PAC10, hits give low values",1
same,normalized growth,"S. cerevisiae deletion strains, locus YGR229C, strain SMI1, hits give low values",1.01
same,normalized growth,[2],0.921
same,normalized growth,"S. cerevisiae deletion strains, locus YHR087W, strain rtc3, hits give low values",1.03
same,normalized growth,"S. cerevisiae deletion strains, locus YJL187C, strain SWE1, hits give low values",1
same,normalized growth,"S. cerevisiae deletion strains, locus YJR043C, strain POL32, hits give low values",1.01
same,normalized growth,"S. cerevisiae deletion strains, locus YJR075W, strain HOC1, hits give low values",1.08
same,normalized growth,"S. cerevisiae deletion strains, locus YLR039C, strain RIC1, hits give low values",1.02
same,normalized growth,"S. cerevisiae deletion strains, locus YLR058C, strain SHM2 (second series), hits give low values",1
same,normalized growth,"S. cerevisiae deletion strains, locus YLR085C, strain ARP6, hits give low values",0.882
same,normalized growth,"S. cerevisiae deletion strains, locus YLR262C, strain YPT6, hits give low values",1.02
same,normalized growth,"S. cerevisiae deletion strains, locus YML094W, strain GIM5, hits give low values",1.01
same,normalized growth,"S. cerevisiae deletion strains, locus YMR219W, strain ESC1, hits give low values",1.01
same,normalized growth,"S. cerevisiae deletion strains, locus YMR263W, strain SAP30, hits give low values",0.966
same,normalized growth,"S. cerevisiae deletion strains, locus YMR307W, strain GAS1, hits give low values",0.93
same,normalized growth,"S. cerevisiae deletion strains, locus YNL153C, strain GIM3, hits give low values",1
same,normalized growth,"S. cerevisiae deletion strains, locus YNL298W, strain CLA4 (second series), hits give low values",0.983
same,normalized growth,"S. cerevisiae deletion strains, locus YNL322C, strain KRE1, hits give low values",1.03
same,normalized growth,"S. cerevisiae deletion strains, locus YNR030W, strain Alg12, hits give low values",0.988
same,normalized growth,"S. cerevisiae deletion strains, locus YPL055C, strain LGE1, hits give low values",0.945
same,normalized growth,"S. cerevisiae deletion strains, locus YPL241C, strain CIN2, hits give low values",0.996
same,normalized growth,"S. cerevisiae deletion strains, locus YPR135W, strain CTF4, hits give low values",0.987
same,normalized growth,"S. cerevisiae strains, strain wild type, hits give low values",1
O=C(/C=C/c1ccc2c(c1)OCO2)Nc1ccc(Br)cc1,normalized growth,"S. cerevisiae deletion strains, locus YAR019C, strain CDC15, hits give low values",0.962
same,normalized growth,"S. cerevisiae deletion strains, locus YBL105C, strain PKC1, hits give low values",0.962
same,normalized growth,"S. cerevisiae deletion strains, locus YBR135W, strain CKS1, hits give low values",0.972
same,normalized growth,"S. cerevisiae deletion strains, locus YBR136W, strain MEC1, hits give low values",0.961
same,normalized growth,"S. cerevisiae deletion strains, locus YBR160W, strain CDC28, hits give low values",0.967
same,normalized growth,"S. cerevisiae deletion strains, locus YDL017W, strain CDC7, hits give low values",0.964
same,normalized growth,"S. cerevisiae deletion strains, locus YDL028C, strain MPS1, hits give low values",0.962
same,normalized growth,[1],0.955
same,normalized growth,"S. cerevisiae deletion strains, locus YDL108W, strain KIN28, hits give low values",0.961
same,normalized growth,"S. cerevisiae deletion strains, locus YDL132W, strain cdc53, hits give low values",0.96
same,normalized growth,"S. cerevisiae deletion strains, locus YDL214C, strain PRR2, hits give low values",0.922
same,normalized growth,"S. cerevisiae deletion strains, locus YDR052C, strain DBF4, hits give low values",0.953
same,normalized growth,"S. cerevisiae deletion strains, locus YDR054C, strain cdc34, hits give low values",0.958
same,normalized growth,"S. cerevisiae deletion strains, locus YDR226W, strain ADK1, hits give low values",0.968
same,normalized growth,"S. cerevisiae deletion strains, locus YDR477W, strain SNF1, hits give low values",0.962
same,normalized growth,"S. cerevisiae deletion strains, locus YER123W, strain YCK3, hits give low values",0.9
same,normalized growth,"S. cerevisiae deletion strains, locus YER133W, strain GLC7, hits give low values",0.976
same,normalized growth,"S. cerevisiae deletion strains, locus YFL009W, strain cdc4, hits give low values",0.954
same,normalized growth,"S. cerevisiae deletion strains, locus YFL029C, strain CAK1, hits give low values",0.962
same,normalized growth,"S. cerevisiae deletion strains, locus YFR003C, strain YPI1, hits give low values",0.957
same,normalized growth,"S. cerevisiae deletion strains, locus YFR019W, strain FAB1, hits give low values",0.987
same,normalized growth,"S. cerevisiae deletion strains, locus YFR028C, strain CDC14, hits give low values",0.955
same,normalized growth,"S. cerevisiae deletion strains, locus YGR040W, strain KSS1, hits give low values",0.95
same,normalized growth,"S. cerevisiae deletion strains, locus YGR052W, strain FMP48, hits give low values",0.909
same,normalized growth,"S. cerevisiae deletion strains, locus YGR092W, strain DBF2, hits give low values",0.767
same,normalized growth,[2],0.86
same,normalized growth,"S. cerevisiae deletion strains, locus YHR079C, strain IRE1, hits give low values",0.872
same,normalized growth,"S. cerevisiae deletion strains, locus YHR082C, strain KSP1, hits give low values",0.965
same,normalized growth,"S. cerevisiae deletion strains, locus YHR205W, strain SCH9, hits give low values",0.791
same,normalized growth,"S. cerevisiae deletion strains, locus YIL147C, strain SLN1, hits give low values",0.962
same,normalized growth,"S. cerevisiae deletion strains, locus YJL095W, strain BCK1, hits give low values",0.77
same,normalized growth,"S. cerevisiae deletion strains, locus YJL128C, strain PBS2, hits give low values",0.918
same,normalized growth,"S. cerevisiae deletion strains, locus YJL157C, strain FAR1, hits give low values",0.974
same,normalized growth,"S. cerevisiae deletion strains, locus YJR016C, strain ILV3, hits give low values",0.958
same,normalized growth,"S. cerevisiae deletion strains, locus YJR066W, strain TOR1 (second series), hits give low values",0.972
same,normalized growth,"S. cerevisiae deletion strains, locus YJR066W, strain TOR1, hits give low values",0.912
same,normalized growth,"S. cerevisiae deletion strains, locus YKL048C, strain ELM1, hits give low values",0.931
same,normalized growth,"S. cerevisiae deletion strains, locus YKL067W, strain YNK1, hits give low values",0.932
same,normalized growth,"S. cerevisiae deletion strains, locus YKL101W, strain HSL1, hits give low values",0.933
same,normalized growth,"S. cerevisiae deletion strains, locus YKL193C, strain SDS22, hits give low values",0.954
same,normalized growth,"S. cerevisiae deletion strains, locus YKL203C, strain TOR2, hits give low values",1.03
same,normalized growth,"S. cerevisiae deletion strains, locus YLR113W, strain HOG1, hits give low values",0.754 (active)
same,normalized growth,"S. cerevisiae deletion strains, locus YLR133W, strain CKI1, hits give low values",0.96
same,normalized growth,"S. cerevisiae deletion strains, locus YLR403W, strain SFP1, hits give low values",0.927
same,normalized growth,"S. cerevisiae deletion strains, locus YML070W, strain DAK1, hits give low values",0.9
same,normalized growth,"S. cerevisiae deletion strains, locus YMR001C, strain CDC5, hits give low values",0.957
same,normalized growth,"S. cerevisiae deletion strains, locus YMR205C, strain PFK2 (second series), hits give low values",0.938
same,normalized growth,"S. cerevisiae deletion strains, locus YMR277W, strain FCP1, hits give low values",0.959
same,normalized growth,"S. cerevisiae deletion strains, locus YNL006W, strain LST8, hits give low values",0.974
same,normalized growth,"S. cerevisiae deletion strains, locus YNL020C, strain ARK1, hits give low values",0.955
same,normalized growth,"S. cerevisiae deletion strains, locus YNL161W, strain CBK1, hits give low values",0.971
same,normalized growth,"S. cerevisiae deletion strains, locus YNL183C, strain NPR1, hits give low values",0.889
same,normalized growth,"S. cerevisiae deletion strains, locus YNL207W, strain RIO2, hits give low values",0.953
same,normalized growth,"S. cerevisiae deletion strains, locus YNL222W, strain SSU72, hits give low values",0.966
same,normalized growth,"S. cerevisiae deletion strains, locus YNL307C, strain MCK1 (second series), hits give low values",0.854
same,normalized growth,"S. cerevisiae deletion strains, locus YOL078W, strain AVO1, hits give low values",0.945
same,normalized growth,"S. cerevisiae deletion strains, locus YOL136C, strain PFK27, hits give low values",0.889
same,normalized growth,"S. cerevisiae deletion strains, locus YOR061W, strain CKA2, hits give low values",0.973
same,normalized growth,"S. cerevisiae deletion strains, locus YOR119C, strain RIO1, hits give low values",1.02
same,normalized growth,"S. cerevisiae deletion strains, locus YOR231W, strain MKK1, hits give low values",0.847
same,normalized growth,"S. cerevisiae deletion strains, locus YOR329C, strain SCD5, hits give low values",0.963
same,normalized growth,"S. cerevisiae deletion strains, locus YPL031C, strain PHO85, hits give low values",0.962
same,normalized growth,"S. cerevisiae deletion strains, locus YPL153C, strain RAD53, hits give low values",0.97
same,normalized growth,"S. cerevisiae deletion strains, locus YPL204W, strain HRR25, hits give low values",0.95
same,normalized growth,"S. cerevisiae deletion strains, locus YPL209C, strain IPL1, hits give low values",0.963
same,normalized growth,"S. cerevisiae deletion strains, locus YPL256C, strain CLN2, hits give low values",0.954
same,normalized growth,"S. cerevisiae deletion strains, locus YPR025C, strain CCL1, hits give low values",0.958
same,normalized growth,"S. cerevisiae deletion strains, locus YPR106W, strain ISR1, hits give low values",0.946
same,normalized growth,"S. cerevisiae deletion strains, locus YPR111W, strain DBF20, hits give low values",0.925
same,normalized growth,"S. cerevisiae deletion strains, strain NNK1, hits give low values",0.939
same,normalized growth,"S. cerevisiae deletion strains, strain TSCII, hits give low values",0.968

# Source: PubChem BioAssay AID1159580 (chemical genetic matrix, 2015)
